Records with an inconclusive call do not appear. Calls of active or inactive are those of the source. How the source made its calls: active means hit-call score of the fitted dose curve at least 0.9, where 1 is the maximum; inconclusive means response in the unintended direction; inactive means score below 0.9.

The assay deals with Oxysterols receptor LXR-beta (Homo sapiens) (UniProt P55055). Description: ATG_LXRb_TRANS: Attagene TRANS-FACTORIAL HepG2 Assay for human Liver X Receptor beta (LXRb) (AID 2282981). The following applies: HepG2 Attagene TRANS GAL4-LXRb reporter, mRNA. The essentials: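 After 24 h of chemical treatment, transfected HepG2 cells yield total RNA; reporter cDNA is PCR-amplified, FAM-labelled, HpaI-cut and run on capillary electrophoresis. Signal reflects chimeric LXRb-Gal4 activity on GAL4-UAS reporters.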
Sequence of Oxysterols receptor LXR-beta (Homo sapiens) (P55055 whole entry, looked up, the tested form may be a part): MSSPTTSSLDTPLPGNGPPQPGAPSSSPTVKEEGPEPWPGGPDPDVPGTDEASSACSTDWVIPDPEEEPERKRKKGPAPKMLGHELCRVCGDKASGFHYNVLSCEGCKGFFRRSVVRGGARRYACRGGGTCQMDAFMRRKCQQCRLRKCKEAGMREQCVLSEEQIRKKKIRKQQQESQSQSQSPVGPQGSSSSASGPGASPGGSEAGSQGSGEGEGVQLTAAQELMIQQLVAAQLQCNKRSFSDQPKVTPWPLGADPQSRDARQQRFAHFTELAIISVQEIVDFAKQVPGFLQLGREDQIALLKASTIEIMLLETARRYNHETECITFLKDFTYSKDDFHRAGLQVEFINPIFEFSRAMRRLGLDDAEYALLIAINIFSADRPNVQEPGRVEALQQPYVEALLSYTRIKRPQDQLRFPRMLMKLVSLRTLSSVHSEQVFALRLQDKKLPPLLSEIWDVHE
As to `CC1CNCC(C)O1` (stereo unspecified), the call was inactive. `CCOC(=O)CN[C@@H](C(=O)N1CC[C@H]1C(=O)NCc1ccc(/C(N)=N/O)cc1)C1CCCCC1`: the outcome was inactive. As for `CCCCCCc1ccc(N)cc1`, the entry is “inactive”; as for `O=C1c2ccc(O)c(O)c2C(=O)c2c(O)ccc(O)c21`, “inactive”. For `CC1=NN(c2ccccc2)C(=O)C1`, the compound was classed as inactive. Under `FC(F)(F)C(F)(F)C(F)(F)C(F)(F)I` stands “inactive”. Take `Cc1[nH]nc2c1N=C(c1ccccc1Cl)c1cc([N+](=O)[O-])ccc1N2`: the compound was classed as inactive. With `Nc1ccn([C@@H]2O[C@H](CO)[C@@H](O)C2O)c(=O)n1` (stereo partly specified), the compound was classed as inactive. As for `CN(C)c1ccc(C(=C2C=CC(=[N+](C)C)C=C2)c2ccccc2)cc1`, the entry is “inactive”. Take `CCCCCCCCCCCCCCCCCC[N+](C)(C)Cc1ccccc1`: the compound was classed as inactive. Regarding `CCCCN(C)C`, the result was inactive.

On to `CCC(=O)C=Cc1ccc(OC)cc1`, for which the compound was classed as inactive.

In the case of `O=P(O)(O)CCC(F)(F)C(F)(F)C(F)(F)C(F)(F)C(F)(F)C(F)(F)C(F)(F)C(F)(F)F`, the outcome was inactive. As for `CC(C)CCOCCC(C)C`, the entry is “inactive”; as for `CC(C)(C)C1CCCCC1O` (stereo unspecified), “inactive”. `O=S(=O)(O)c1ccccc1`: the outcome was inactive. As for `O=C(O)CN(CCCN(CC(=O)O)CC(=O)O)CC(=O)O`, the entry is “inactive”; as for `Brc1cc(Br)c(Oc2c(Br)cc(Br)c(Br)c2Br)cc1Br`, “inactive”; as for `Brc1ccc(Oc2ccc(Br)cc2Br)cc1`, “inactive”. On to `CCc1cccc(CC)c1NC(=O)C(=O)O`, for which the outcome was inactive. Under `CC(C)(C)c1ccc(O)c(O)c1` stands “inactive”.

On to `O=C(F)C(F)(F)C(F)(F)C(F)(F)C(F)F`, for which the compound was called inactive. On to `NNC(=O)CCCCC(=O)NN`, for which the result was inactive.

For the compound `COCN(COC)c1nc(N(COC)COC)nc(N(COC)COC)n1`, the result was inactive. As for `FC(F)(F)N1C(F)(F)C(F)(F)OC(F)(F)C1(F)F`, the entry is “inactive”.

For the compound `Cc1cc(C(C)(C)C)c(O)c(C(C)(C)C)c1`, the compound was classed as inactive. `Cc1cc(Cc2cc(C)cc(C(C)(C)C)c2O)c(O)c(C(C)(C)C)c1`: the outcome was inactive. As for `Cc1ccc2ccc3ccc(C)cc3c2c1`, the entry is “inactive”; as for `COc1cc(OC)nc(NC(=O)NS(=O)(=O)Nc2ccccc2C(=O)N(C)C)n1`, “inactive”; as for `O=C(CC(=O)C(F)(F)C(F)(F)C(F)(F)F)c1cccs1`, “inactive”. In the case of `O=C(O)CCC(F)(F)C(F)(F)C(F)(F)C(F)(F)C(F)(F)C(F)(F)F`, the compound was called inactive. As for `C=CC(F)(F)C(F)(F)C(F)(F)C(F)(F)F`, the outcome was inactive. Under `Oc1c(Cl)cc(Cl)cc1Sc1cc(Cl)cc(Cl)c1O` stands “inactive”; under `O=C(Nc1ccc(Cl)c(Cl)c1)c1cc(Cl)cc(Cl)c1O`, “inactive”; under `OCC1CCC(CO)CC1` (stereo unspecified), “inactive”. Regarding `C[N+](C)(CCCNS(=O)(=O)CCC(F)(F)C(F)(F)C(F)(F)C(F)(F)C(F)(F)C(F)(F)F)CC(=O)[O-]`, the compound was called inactive.

These data come from PubChem BioAssay (EPA / NIEHS).
